Screening data as filed in PubChem.
Only some compounds are listed: those with a hit (about 1.3% of all), similar ones and a draw of the others.
DUSP3 inh = VHR1 phosphatase inhibitors, primary screen, biochemical, absorbance, uHTS. Dual specificity protein phosphatase 3 (Homo sapiens), P51452. recombinant VHR phosphatase, pNPP absorbance. inhibition, % at 13.3 µM. 0.52% of 290,000 active. AID 1654, 2009; in the data active = inhibition above about 50%
Target sequence (P51452 whole entry, looked up): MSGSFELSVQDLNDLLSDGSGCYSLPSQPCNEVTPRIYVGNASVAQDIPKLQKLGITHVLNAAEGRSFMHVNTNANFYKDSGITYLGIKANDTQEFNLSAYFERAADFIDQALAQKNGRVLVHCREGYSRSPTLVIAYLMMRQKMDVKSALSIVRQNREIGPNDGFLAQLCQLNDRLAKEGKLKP
Vc quorum ag-1 = inducers of Vibrio cholerae quorum light production without autoinducers, primary screen, BH1578 luxS cqsA deficient, single point. V. cholerae BH1578 lux reporter, luminescence, 6 h. activation, % at 18.7 µM. 0.16% of 350,000 active; in the data active = activation mostly above about 9.7%, no sharp cut-off
PriA SSB inh = inhibitors of Klebsiella pneumoniae PriA binding to SSB C-terminal tail, primary screen, biochemical, AlphaScreen; PriA–SSB C-terminal tail interaction (Klebsiella pneumoniae); AlphaScreen SSBct-PriA binding, biotinylated peptide; inhibition, % at 33 µM; 0.6% of 430,000 active; AID 1272365, 2023; in the data active = inhibition mostly above about 37%, no sharp cut-off; inactive = mostly below about 20%;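 note: plate controls were negative control peptide for no effect and reference peptide for full effect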
CCHF vOTU inh = CCHFV vOTU protease inhibitors, primary screen, biochemical, Pep-AMC substrate, fluorescence; Crimean-Congo hemorrhagic fever virus L polyprotein viral ovarian tumor (vOTU) protease …; inhibition, % at 11.5 µM; 0.55% of 370,000 active; in the data active = inhibition above about 30%; note: 0% = vehicle wells with enzyme and 100% = no enzyme wells
3CLpro inhibitor = SARS-CoV 3CLpro protease inhibitors, primary screen, biochemical, quenched FRET | Replicase polyprotein 1ab (Severe acute respiratory syndrome coronavirus), P0C6X7 | recombinant SARS-CoV 3CLpro, quenched FRET peptide cleavage | inhibition, % at 6 µM | 0.14% of 290,000 active; in the data active = inhibition above about 12%
TcdB inh = TcdB glycohydrolase inhibitors, primary screen, biochemical, single point, plate reader | 0.24% of 350,000 active | AID 652162, 2013 | inhibition, % at 9.99 µM | TcdB glycohydrolase enzymatic assay | Toxin B (Clostridioides difficile), P18177; in the data active = inhibition above about 10%
Vc quorum ag-2 = V. cholerae lux activation without autoinducers – BH1578 luxS cqsA deficient, cherry-pick, plate reader, dose response; shares compounds with Vc quorum ag-1; 620 tested, under 10 active; V. cholerae BH1578 lux reporter, luminescence, 6 h; activation, % at 50 µM; call rule not given here
* hit, by the source's call; i = inactive; . = no result given.

SMILES	DUSP3 inh	Vc quorum ag-1	PriA SSB inh	CCHF vOTU inh	3CLpro inhibitor	TcdB inh	Vc quorum ag-2
CCCOc1ccc(-c2nc(OC)c3ccccc3n2)cc1	5	25*	-2	9	3	.	0
CCCS(=O)(=O)N1CCCC(C(=O)NCCCN(C)Cc2ccccc2)C1 (stereo unspecified)	-7	17*	-7	7	-8	.	0
Cc1nnc2c3ccccc3c(-c3ccc(O)cc3)nn12	23	84*	-14	-1	-8	.	412
Cc1cc(C(=O)Nc2nnc(-c3ccc4c(c3)OCO4)o2)nn1C	.	.	-47	.	.	.	.
CCOc1ccc2nc(SCC(=O)NC(=O)NCc3ccco3)[nH]c2c1	23	32*	-6	-3	6	.	0
NS(=O)(=O)c1ccc(N=Nc2ccc(O)c3ncccc23)cc1	-13	i	-13	28	1	-1	.
CC(C)C(=O)c1cc2c(cc1NC(=O)c1ccccc1)OCCO2	29	-1	-15	-15	2	.	.
CN(C)S(=O)(=O)c1ccc2nc(NC(=O)C3CCCCC3)sc2c1	.	.	-5	.	.	.	.
Nc1nnc(SCC(=O)Nc2ccc3c(c2)OCCO3)s1	-10	12	-5	1	1	.	0
O=C1C(=NS(=O)(=O)c2cccs2)C([n+]2ccccc2)=C([O-])c2ccccc21	.	.	3	.	.	.	.
CCOc1cccc2cc(C(=O)Nc3nc(-c4ccccc4)c(C(=O)c4ccccc4)s3)oc12	.	.	12	.	.	.	.
CCOc1ccc(C(=O)OCC(=O)N2CCCC2)cc1	6	25*	1	12	-1	3	8
COC(=O)c1ccc2c(=O)n(CCCC(=O)NC3CCCCC3)c(=S)[nH]c2c1	.	.	11	.	.	.	.
Cc1nn2cnnc2c(C)c1Cc1c(F)cccc1Cl	18	165*	6	-17	-7	0	10
O=Cc1c(C(=O)O)n(Cc2ccc(Cl)cc2)c2ccccc12	-4	0	2	13	4	.	.
CSc1nc(C)cc(OCC(=O)N2CCOCC2)n1	32	32*	-4	3	-5	.	0
Cc1sc(N)nc1-c1ccc(Oc2ccccc2)cc1	27	46*	-1	-5	-1	1	66
CCOC(=O)c1cnc(SCC(=O)OCC(=O)NC2CCS(=O)(=O)C2)nc1N (stereo unspecified)	.	32*	-30	8	.	-3	1
Cc1cc(=O)oc2ccc(OCc3ccccc3)cc12	18	.	-29	-4	-3	0	i
COc1ccc(Cl)cc1NC(=O)CN1CCc2ccccc2C1	-8	107*	-33	15	0	-1	278
O=C1C(=O)N(Cc2ccco2)C(c2cccc(Cl)c2)/C1=C(\O)c1ccc2c(c1)OCCO2 (stereo unspecified)	0	12	.	12	-6	.	0
N#CCSc1ccccc1NC(=O)COC(=O)CCNC(=O)c1ccc([N+](=O)[O-])cc1	.	9	8	-13	.	2	0
COc1ccc(OCCOC(=O)c2cccs2)cc1	-16	524*	-46	3	0	.	152
CCCN1CCCc2cc(CCNC(=O)C(C)C)ccc21	.	.	59	.	.	.	.
CC(=O)[C@@H]1[C@@H]2C(=O)N(C3CCCCC3)C(=O)[C@@H]2C2c3ccccc3C=CN21 (stereo partly specified)	24	.	.	.	4	.	.
SMILES	DUSP3 inh	Vc quorum ag-1	PriA SSB inh	CCHF vOTU inh	3CLpro inhibitor	TcdB inh	Vc quorum ag-2
O=[N+]([O-])c1ccc(N2CCOCC2)c2c1no[n+]2[O-]	.	35*	.	22	.	5	1
COc1cccc(CN2CCN(Cc3ccccc3C(F)(F)F)CC2)c1	20	i	-22	0	2	1	.
Nc1ccc2c(c1)[nH]c(=O)c1ccccc12	.	-1	0	-46	.	2	.
COCCNC(=O)CN1CCN(C(c2ccccc2)c2ccccc2)CC1	-18	12	0	-14	3	1	0
CC(C)OC(=O)CSc1nnc(SCc2cccc3ccccc23)s1	25	29*	-71	11	11	.	0
COc1ccc(NC(=O)CN(C)C(=O)c2cccc(S(=O)(=O)N3CCN(C)CC3)c2)cc1	.	9	-10	4	.	1	0
O=C(CCS(=O)(=O)c1ccccc1)Nc1nc2c(s1)C(=O)NCCC2	.	.	-2	.	.	.	.
COc1cc(OC)c2c(-c3ccccc3)cc(=O)oc2c1C(CC(=O)N1CCN(c2ccccc2)CC1)c1ccc(N(C)C)cc1 (stereo unspecified)	6	-1	32	0	.	1	.
O=[N+]([O-])c1cccc(S(=O)(=O)c2ccc(N3CCCCC3)c([N+](=O)[O-])c2)c1	37	0	13	-4	3	-1	.
COc1ccccc1CCN1CCCC(CN(C)C(=O)c2ccco2)C1 (stereo unspecified)	-26	14	1	-1	-1	1	0
CCOC(=O)CC1C(=O)NCCN1C(=O)c1cccc(C(F)(F)F)c1 (stereo unspecified)	21	17*	-12	0	-2	.	1
O=C(CSc1ccc(-c2ccco2)nn1)N1CCN(c2ccccc2)CC1	.	.	-15	.	.	.	.
CCCc1cc(=O)n2[nH]cc(-c3ccc(Cl)cc3)c2n1	-8	41*	-7	-1	-2	0	0
COc1ccc(NC(=O)CSCc2csc(NC(=O)Nc3cccc(C(F)(F)F)c3)n2)cc1	.	.	-23	.	.	.	.
Cc1cc(OC(F)F)ccc1NC(=S)NCCc1ccccc1	19	12	2	7	7	2	0
CN(C)S(=O)(=O)c1ccc(C(=O)NCC(=O)N/N=C\c2ccco2)cc1	.	.	-11	.	.	.	.
O=C(Nc1cnn(C[C@H]2COc3ccccc3O2)c1)c1ccc(=O)[nH]n1	.	.	-19	.	.	.	.
COc1cc(C=NNC(=O)CCNC(=O)c2ccccc2Cl)ccc1O	.	.	0	.	.	.	.
CC(C)[C@H](NC(=O)c1ccccc1F)C(=O)OCC(=O)NC1CC1	.	20*	-13	9	.	1	0
COc1ccc(C(=O)N2CCC(C(=O)c3ccc(F)cc3)CC2)cc1	-5	17*	-8	10	4	.	1
Cc1cc(N2Cc3ccccc3OCC2=O)ccc1F	.	.	-6	.	.	.	.
Cc1c(Cl)cccc1-n1ccn(CC(N)=O)c(=O)c1=O	.	.	-21	.	.	.	.
CCCS(=O)(=O)N1CCCC(C(=O)NCc2ccc(C)cc2)C1 (stereo unspecified)	0	12	-10	-2	-7	.	0
Cc1ccc2cc(CCNC(=O)c3cc(Cl)ccc3Cl)c(=O)[nH]c2c1	.	.	4	.	.	.	.
CN(C)CC(C)(C)CNC(=O)c1cc(=O)c2ccccc2o1	13	12	-16	1	4	.	0
